The list is not random: actives were taken first. Their share in the collection is about 1.5%.
gsp ag: qHTS for Agonist of gsp, the Etiologic Mutation Responsible for Fibrous Dysplasia/McCune-Albright Syndrome: qHTS; gsp mutant cells, cAMP HTRF, 30 min; Potency, µM (top dose mostly 76.9 µM), for inactives: at the highest dose activation (cAMP increase), most hits filed as activators; actives 0.13% (n = 340,000); active = well fitted activation curve with a large enough effect; inconclusive = small, poorly fitted or top-dose-only effect, or another doubt; inactive = no such curve, though single readings can be large or run the other way; cell line not stated here;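 also: phosphodiesterase inhibitor Ro 20-1724 added with compounds to block cAMP breakdown; potency is read from the fitted curve at half-maximal effect; nearly all actives have a fitted effect of over 60% in size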
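Cells stably selected in G418 were plated at 2000/well, grown 16-24 hr, then given compounds in DMSO with the PDE inhibitor […] (300 uM solution added) for 30 min at 37C; cAMP was read by HTRF.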
IL2 activator: qHTS of IL-2 Activators; IL-2 activation reporter assay, cell-based qHTS; stimulated with anti-CD3/CD4/CD28 beads; in transgenic mouse T cells; activation, % (series mostly up to about 46 µM); actives 0.065% (n = 360,000); AID 652025, 2013; in the data active = activation above about 50%; inconclusive = mostly about 30% to 49%; also: 0% is about no effect
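Screening format: compound pinned onto unstimulated transgenic mouse T cells, 60 min incubation, then anti-CD3/anti-CD4/anti-CD28 bead stimulation for 18 hours at 37 degrees C, followed by EGFP and DsRed detection.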
mIDH1 inhibitor: qHTS for Inhibitors of mutant isocitrate dehydrogenase 1 (IDH1): qHTS | IDH1-R132H enzyme, NADPH consumption, diaphorase/resazurin fluorescence | Potency, µM (series often up to 76.6 µM), for the others: top-dose activity change, negative = inhibition, actives largely listed as inhibitors | actives 0.093% (n = 390,000) | AID 602179, 2012; also: potency is read from the fitted curve at half-maximal effect; % is scaled to controls: 0 for no effect and ±100 for the full control effect; nearly all actives have a fitted effect of over 65% in size
Target sequence (O75874 whole entry R132H, stated change not applied): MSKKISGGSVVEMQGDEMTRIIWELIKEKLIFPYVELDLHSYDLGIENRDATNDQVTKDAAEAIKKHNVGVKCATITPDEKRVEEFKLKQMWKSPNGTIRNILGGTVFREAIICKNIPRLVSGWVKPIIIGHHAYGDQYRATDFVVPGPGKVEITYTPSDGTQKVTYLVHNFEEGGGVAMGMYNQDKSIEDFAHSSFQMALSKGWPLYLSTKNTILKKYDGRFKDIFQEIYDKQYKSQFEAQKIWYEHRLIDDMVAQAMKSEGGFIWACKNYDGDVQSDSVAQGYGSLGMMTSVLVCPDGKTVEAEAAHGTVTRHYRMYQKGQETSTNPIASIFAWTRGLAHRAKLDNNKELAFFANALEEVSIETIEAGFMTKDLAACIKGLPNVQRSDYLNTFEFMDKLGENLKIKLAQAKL
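IDH1-R132H (0.5 ug/mL) preincubated 30 min with compound, then NADPH (0.016 mM) and alpha-KG (2 mM) added; 80 min at RT, pH 7.5. Remaining NADPH coupled via diaphorase/resazurin to fluorescence (540/590 nm); concentration-response curves normalized to no-enzyme control.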
BRCA1 expr act: qHTS Assay to Identify Small Molecule Activators of BRCA1 Expression | actives 1.1% (n = 380,000) | MCF7-BRCA1-FFLuc reporter, luminescence, 48 h; response scale: scaled: vehicle 0%, 10 µM genistein 100% | Potency, µM (doses to about 46.1 µM), without a hit: at the top dose activation, actives largely listed as activators; also: potency is read from the fitted curve at half-maximal effect; nearly all actives have a fitted effect of over 80% in size
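Cells: MCF7-BRCA1-FFLuc, 2000/well. Exposure: 48 h, 37 °C, 5% CO2. Read: luminescence, 15 min post-substrate. Controls: genistein 10 microM (maximal activation), DMSO (neutral).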
gsp antag: qHTS for Antagonists of gsp, the Etiologic Mutation Responsible for Fibrous Dysplasia/McCune-Albright Syndrome: qHTS | gsp-mutant cells, cAMP HTRF, 30 min | Potency, µM (series often up to 76.9 µM), without a hit: at the highest dose activity change, negative = inhibition, most hits filed as inhibitors | actives 0.4% (n = 340,000) | AID 624288, 2012; calls by dose curve; cell line not stated here;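 also: intracellular cAMP measured with PDE inhibitor Ro 20-1724 present during compound exposure; potency is read from the fitted curve at half-maximal effect; % is scaled to controls: 0 for no effect and ±100 for the full control effect; nearly all actives have a fitted effect of over 65% in size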
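HTRF cAMP measurement after 30 min RT detection following 30 min, 37C compound treatment alongside […] (added as 300 uM solution) in G418-selected cells seeded at 2000/well and grown 16–24 h.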
An asterisk follows results filed as active; [ ] = dose if it differs, or a comment. Unless noted, calls follow the shape of the dose curve; as a rule, active = well fitted curve in the direction sought with a large enough effect; inconclusive = small, poorly fitted or top-dose-only effect, or another doubt; inactive = no such curve, though single readings can be large; an effect the other way counts as inactive or inconclusive.

Results for CCc1ccccc1NS(=O)(=O)c1ccc2c(c1)CC(=O)N2 ?
mIDH1 inhibitor: 7.4%; BRCA1 expr act: 0.1%

What do the screens show for `O=C(CSc1ncn(-c2ccccc2)n1)Nc1nc2c(s1)CCCC2`?
gsp ag: 26.6%; IL2 activator: -0.9; mIDH1 inhibitor: 6.4%; BRCA1 expr act: 2.0%; gsp antag: -14.3%

What do the screens show for `Cc1ccc2c(CC(=O)Nc3sccc3C(N)=O)coc2c1`?
gsp ag: -39.0%; IL2 activator: 3.2; mIDH1 inhibitor: 4.9%; BRCA1 expr act: 1.26µM*; gsp antag: 1.1%

Results for COC(=O)[C@]12CCCCC=C1N(Cc1ccc3c(c1)OCO3)C(=O)[C@H](CC(=O)N1CCC(c3ccccc3)CC1)C2 ?
IL2 activator: -1.1

What do the screens show for `O=c1oc2ccccc2cc1-c1cn2cc(Cc3ccc(F)cc3)sc2n1`?
mIDH1 inhibitor: 17.4%; BRCA1 expr act: 19.7%

How did O=C(CCn1ccc2cc(S(=O)(=O)N3CCCC3)ccc21)NCc1ccccc1Cl do in these assays?
mIDH1 inhibitor: -10.7%

What do the screens show for `COc1ccc(S(=O)(=O)N2CCCCC2c2cc(C(=O)Nc3ccc(OC)cc3C)no2)cc1` (configuration not stated)?
IL2 activator: -0.6; BRCA1 expr act: 0.0%

How did Cc1csc2ncc(C(=O)NCc3ccccc3Cl)c(=O)n12 do in these assays?
gsp ag: inconclusive; IL2 activator: 0.9; mIDH1 inhibitor: -2.6%; BRCA1 expr act: -13.5%; gsp antag: 2.8%

How did CCC(O)c1nc2ccccc2n1CCOc1cc(C)cc(C)c1 (configuration not stated) do in these assays?
mIDH1 inhibitor: -3.5%

How did O=C(N/N=C\c1ccc(F)cc1)c1ccc(F)cc1 do in these assays?
gsp ag: -2.2%[15.4 µM]; IL2 activator: 13.0; mIDH1 inhibitor: 4.4%; BRCA1 expr act: 11.2µM*

What do the screens show for `Cc1ccc2nc(-c3cc(NC(=O)COc4ccc(C)c(C)c4)ccc3Cl)oc2c1`?
mIDH1 inhibitor: 1.4%

How did COc1cccc(C(C(=O)NC2CCCC2)N2CCN(c3cc(C)nc4ccccc34)CC2)c1OC (configuration not stated) do in these assays?
IL2 activator: 0.4

How did CCCSc1ncc(Cl)c(C(=O)Nc2sc3c(c2C(=O)NCCCOC)CCCC3)n1 do in these assays?
BRCA1 expr act: -7.5%

What do the screens show for `CCc1cccc(NC(=O)c2cccc3c2C(=O)N(CC2CCCO2)C3)c1` (configuration not stated)?
gsp ag: 9.8%; IL2 activator: -1.8; mIDH1 inhibitor: 5.9%; BRCA1 expr act: -13.6%; gsp antag: 35.5µM*

Results for COc1ccc(NC(=O)c2ccc3c(c2)N(C)CCS3)cc1 ?
gsp ag: 0.0%; IL2 activator: -2.6; mIDH1 inhibitor: 20.8%; BRCA1 expr act: 10µM*; gsp antag: -14.2%

What do the screens show for `CCc1nc(N2CCN(C(=S)NCCCOC)CC2)c2c3c(sc2n1)CCCC3`?
gsp ag: -7.4%; IL2 activator: 4.5; mIDH1 inhibitor: 4.2%; BRCA1 expr act: -68.1%; gsp antag: 7.08µM*

What do the screens show for `Cc1ccc(SCc2[nH]nc3c2C(c2cccnc2)C(C#N)=C(N)O3)cc1` (configuration not stated)?
gsp ag: -28.6%; IL2 activator: -1.2; mIDH1 inhibitor: -2.6%; BRCA1 expr act: 4.6%; gsp antag: -12.6%

What do the screens show for `O=C(COc1ccc2ccccc2c1)N1CCN(c2ccccc2)CC1`?
gsp ag: 3.2%[15.4 µM]; IL2 activator: -0.9; mIDH1 inhibitor: -5.2%; BRCA1 expr act: 3.3%; gsp antag: 7.0%

Results for COc1ccc(N2CCN(CC(=O)Nc3ccc(C)cc3Br)CC2)cc1 ?
gsp ag: -16.0%; IL2 activator: -0.3; mIDH1 inhibitor: 9.4%; BRCA1 expr act: -5.6%; gsp antag: 8.7%

Results for Cc1ccc(C)c(N(CC(=O)NC2CCCC2)S(=O)(=O)c2ccccc2)c1 ?
gsp ag: -11.2%[15.4 µM]; IL2 activator: -0.7; mIDH1 inhibitor: 6.2%; BRCA1 expr act: -12.3%; gsp antag: -22.1%

How did Cc1nn(-c2ccccc2)c(C)c1/C=N/NC(=O)CSc1nnc(SCc2ccccc2Cl)s1 do in these assays?
gsp ag: inconclusive; IL2 activator: 0.0; mIDH1 inhibitor: 4.8%; BRCA1 expr act: 12.6µM*; gsp antag: -3.1%

Results for O=C(CSc1nc2c([nH]c3ccccc32)c(=O)n1-c1ccccc1)Nc1ccc2c(c1)OCCO2 ?
mIDH1 inhibitor: 0.3%

What do the screens show for `CCOc1ccc(N(CC(=O)NCCSCc2ccccc2Cl)S(C)(=O)=O)cc1`?
gsp ag: -45.6%; IL2 activator: -1.5; mIDH1 inhibitor: 2.7%; BRCA1 expr act: -4.1%; gsp antag: -16.4%

How did COc1ccc(NC(=O)c2ccc3nccnc3c2)cc1 do in these assays?
gsp ag: 11.0%; IL2 activator: 0.5; mIDH1 inhibitor: 13.0%; BRCA1 expr act: 2.82µM*; gsp antag: 5.4%

What do the screens show for `COc1cccc(-c2nc(-c3ccccn3)no2)c1OC`?
gsp ag: -1.9%; IL2 activator: 0.2; mIDH1 inhibitor: 3.1%; BRCA1 expr act: 4.47µM*; gsp antag: -8.9%

What do the screens show for `COc1cc2nc(Cl)nc(NC3CCN(C)CC3)c2cc1OC`?
BRCA1 expr act: 0.0%

Results for COc1cc(/C=N\NC(C)=O)ccc1OC/C=C/c1ccccc1 ?
gsp ag: -13.4%; IL2 activator: -3.5; mIDH1 inhibitor: 1.2%; BRCA1 expr act: 3.9%; gsp antag: -4.8%

What do the screens show for `Cc1ccc(-c2nn(-c3ccc(F)cc3)cc2C(=O)NCCCN2CCCC2=O)cc1`?
gsp ag: 3.1%; IL2 activator: -0.9; mIDH1 inhibitor: 0.6%; BRCA1 expr act: -5.8%; gsp antag: -6.9%

Results for O=C(CCN1C(=O)/C(=C\c2ccccc2Cl)SC1=S)Nc1cccnc1 ?
gsp ag: -54.7%; IL2 activator: -2.2; mIDH1 inhibitor: 4.9%; BRCA1 expr act: -27.0%; gsp antag: 35.5µM*

Results for Cc1ccc(S(=O)(=O)N2CCN(c3nc(-c4cccs4)nc4nc[nH]c34)CC2)cc1 ?
BRCA1 expr act: 2.5%

How did CCc1ccc2oc(=O)cc(CN3CCN(c4ccc(F)cc4)CC3)c2c1 do in these assays?
gsp ag: 1.0%; IL2 activator: 1.0; mIDH1 inhibitor: 3.6%; BRCA1 expr act: -46.9%; gsp antag: -12.4%[15.4 µM]
